Compound activity deposited in PubChem by The Scripps Research Institute Molecular Screening Center.
SRC2 TRFRET art: TR-FRET signal artefacts, primary screen, artefact control for PPARgamma SRC-2 agonist project, biochemical; TR-FRET artefact counter-screen; active compounds read high; TR-FRET ratio at 8 µM; hit rate 0.4% among 200,000; AID 1049, 2008; in the data active = TR-FRET ratio above about 2000
PPARg SRC3 recr: PPARgamma agonists recruiting SRC-3 coactivator, primary screen, biochemical; Peroxisome proliferator-activated receptor gamma (Homo sapiens), P37231; AID 731, 2007; activation, % at 8 µM; hit rate 0.26% among 200,000; biochemical PPARgamma/SRC-3 coactivator recruitment assay; in the data active = activation above about 23%
PPARg SRC-2 ag: agonists of PPARg-SRC-2 recruitment, primary screen, biochemical, HTS | hit rate 0.34% among 200,000 | activation, % at 8 µM | Peroxisome proliferator-activated receptor gamma (Homo sapiens), P37231 | PPARgamma LBD-SRC-2 recruitment
SRC3 TRFRET art: TR-FRET detection interference compounds, artefact control for PPARgamma SRC-3 recruitment agonists, biochemical, TR-FRET ratio; TR-FRET artefact counter-screen, PPARgamma/SRC-3 format; active compounds read high; TR-FRET ratio at 8 µM; hit rate 0.39% among 99,000; in the data active = TR-FRET ratio above about 2000
PPARg SRC1 recr: PPARgamma agonists recruiting SRC-1 coactivator, primary screen, biochemical. hit rate 0.41% among 200,000. activation, % at 8 µM. PPARgamma-SRC-1 coactivator recruitment biochemical assay; in the data active = activation above about 19%
SRC1 TRFRET art: TR-FRET detection interference compounds, primary screen, artefact control for PPARgamma SRC-1 recruitment agonists, biochemical, TR-FRET emission ratio | TR-FRET detection artefact counter-screen; active compounds read high | hit rate 0.34% among 99,000 | TR-FRET ratio at 8 µM; in the data active = TR-FRET ratio above about 2300
PPARg SRC2 conf: agonists of PPARgamma SRC-2 coactivator recruitment, confirmation, biochemical, HTS. hit rate 52% among 790. biochemical SRC-2 recruitment by PPARgamma. shares compounds with PPARg SRC3 recr. AID 1297, 2008. activation, % at 8 µM
PPARg SRC1 conf: PPARgamma agonists recruiting SRC-1 coactivator, confirmation, biochemical; shares compounds with PPARg SRC3 recr; PPARgamma–SRC-1 coactivator recruitment biochemical assay; activation, % at 8 µM; hit rate 43% among 790; AID 1300, 2008; in the data active = activation above about 20%
PPARg SRC3 ag: PPARgamma-driven SRC-3 coactivator recruitment agonists, confirmation, biochemical; shares compounds with PPARg SRC3 recr; biochemical PPARgamma-SRC-3 coactivator recruitment, agonist mode; activation, % at 8 µM; hit rate 29% among 790; in the data active = activation above about 24%
Large screens that a line does not name were inactive (follow-up assays come after a bar, where shown); ! = not active in a repeat. Only some compounds are listed: those with a hit (about 0.84% of all), similar ones and a draw of the others. Cut-off read from the data, not from the text of the source, unless noted: active = activation above about 22%; inactive = the rest.

N#Cc1c(-c2cccs2)nc(SCc2ccc(Cl)cc2)[nH]c1=O	SRC2 TRFRET art 2686, PPARg SRC3 recr 24, PPARg SRC-2 ag 43, SRC3 TRFRET art 2717, PPARg SRC1 recr 32, SRC1 TRFRET art 3031 | PPARg SRC2 conf 36 | PPARg SRC1 conf 25 | PPARg SRC3 ag 24
O=C(Nc1ccc(S(=O)(=O)NCc2ccccc2)cc1)c1ccc(Br)o1	none (no result: SRC3 TRFRET art, SRC1 TRFRET art)
CC(C)(C)c1ccc(OCC(=O)Nc2ccc3c4c(cccc24)C(=O)NC3=O)cc1	PPARg SRC3 recr 33 | PPARg SRC2 conf inactive | PPARg SRC1 conf inactive | PPARg SRC3 ag inactive
CCOC(=O)C1=C(C)Nc2ccccc2N=C1NC(=O)c1cccc(S(=O)(=O)N(C)C)c1	none (no result: SRC3 TRFRET art, SRC1 TRFRET art)
O=C1CSC2=NCN(c3ccc4c(c3)OCO4)CN12	none (no result: SRC3 TRFRET art, SRC1 TRFRET art)
Cc1ccc(CN2CCN(Cc3cnc(C)[nH]3)CC2CCO)cc1 (stereo unspecified)	none
CN1CCc2nc3sc(C(=O)NCc4ccccc4)c(N)c3cc2C1	PPARg SRC-2 ag 24 | PPARg SRC2 conf inactive | PPARg SRC1 conf inactive | PPARg SRC3 ag inactive
COCCN(Cc1ccccc1)C(=O)c1c(C)nn(-c2ccccc2)c1C	none
CCCn1c(NC(=O)c2ccc(F)cc2)nc2ccccc21	none
Cc1ccc(OCC(=O)NNC(=O)CSc2ncnc3sc(C)c(C)c23)cc1	none
CCc1cccc(CC)c1NC(=O)CN1CC(C)SC1=NC1CCCCC1 (stereo unspecified)	none (no result: SRC3 TRFRET art, SRC1 TRFRET art)
CCOCc1nnc(NC(=O)c2cc(OC)c(OC)c(OC)c2)s1	none
Nc1nc(-c2c[nH]c3ccccc23)cs1	PPARg SRC3 recr 36, PPARg SRC1 recr 20 (no result: SRC3 TRFRET art, SRC1 TRFRET art) | PPARg SRC2 conf 22 | PPARg SRC1 conf inactive | PPARg SRC3 ag inactive
CN(Cc1ccccc1)C(=S)Nc1ccc2nc3n(c(=O)c2c1)CCCCC3	none
Nc1cc2nsnc2cc1Br	SRC2 TRFRET art 6354, PPARg SRC3 recr 334, PPARg SRC-2 ag 265, PPARg SRC1 recr 230 (no result: SRC3 TRFRET art, SRC1 TRFRET art) | PPARg SRC2 conf 225 | PPARg SRC1 conf 167 | PPARg SRC3 ag 150
O=C(OCC(=O)N1CCCC1=O)C1COc2ccccc2O1 (stereo unspecified)	none
Cc1cc(-c2cccc(Br)c2)c(C#N)c(N)n1	PPARg SRC-2 ag 25, PPARg SRC1 recr 22, SRC1 TRFRET art 2711 | PPARg SRC2 conf inactive | PPARg SRC1 conf inactive | PPARg SRC3 ag inactive
Cc1ccc(C(=O)COC(=O)c2ccc(O)cc2)cc1	none
Cc1cnc(NC(=O)c2ccncc2)s1	none
O=C(Oc1ccc(-n2cnnn2)cc1)c1ccccc1	none
CC(Sc1ccc2ccccc2n1)C(=O)O (stereo unspecified)	SRC2 TRFRET art 2286, PPARg SRC3 recr 37, PPARg SRC-2 ag 23, PPARg SRC1 recr 30! (no result: SRC3 TRFRET art, SRC1 TRFRET art) | PPARg SRC2 conf 26 | PPARg SRC1 conf inactive | PPARg SRC3 ag inactive
CC(C)Cn1[nH]c2c3c(ccc2c1=O)C(=O)c1ccccc1C3=O	PPARg SRC3 recr 26 (no result: SRC3 TRFRET art, SRC1 TRFRET art) | PPARg SRC2 conf inactive | PPARg SRC1 conf inactive | PPARg SRC3 ag inactive
COc1ccc(CCN2C(=O)CS/C2=N\NC(=O)c2cccs2)cc1OC	none
CN(C)CCCN1C(=O)C(O)=C(C(=O)c2cc3ccccc3o2)C1c1ccccc1 (stereo unspecified)	SRC2 TRFRET art 3299, PPARg SRC3 recr 90, PPARg SRC-2 ag 73, PPARg SRC1 recr 53 (no result: SRC3 TRFRET art, SRC1 TRFRET art) | PPARg SRC2 conf 70 | PPARg SRC1 conf 50 | PPARg SRC3 ag 45
CCn1c(=O)cc(SCC(=O)NCC2CCCO2)c2ccccc21 (stereo unspecified)	SRC2 TRFRET art 2825, PPARg SRC3 recr 65.8, PPARg SRC-2 ag 50.1, PPARg SRC1 recr 30.9 (no result: SRC3 TRFRET art, SRC1 TRFRET art) | PPARg SRC2 conf 35.5 | PPARg SRC1 conf 21.4 | PPARg SRC3 ag inactive
